Data on 102 compounds can be found in ChEMBL document CHEMBL4888484, “Replenishing the malaria drug discovery pipeline: Screening and hit evaluation of the MMV Hit Generation Library 1 (HGL1) against asexual blood stage Plasmodium falciparum ,using a nano luciferase reporter read-out” (2022).

Screen size: about 4,800 compounds; about 410 (8.5%) showed an effect of 50% or more. The entries come from a sample that favours strong results as a whole.

For this assay, the system named is Plasmodium falciparum. Kind of assay: Confirmatory screen in NF54 pLDH assay, in single point, at 2uM, 72h. It is filed as functional, Erythrocyte. The settings on record: timepoint 72 hour.
Regarding `O=C(C[C@H]1CCCN1c1ccnc(C2CC2)n1)c1ccco1`, the “% Inhibition” value is reported as 12%.

Consider `C[n+]1ccccc1/C=C/c1c[nH]c2ccccc12`, for which the “% Inhibition” value is given as 81%.

Turning to `CCOc1ccc(-[n+]2cc(-c3ccccc3)n3c2CCC3)cc1`, the “% Inhibition” value stood at 70%.

As for `CCN1c2cc(C(=O)NCc3ccccc3)ccc2C(=O)N2CCCC[C@H]21`, the “% Inhibition” value turned out to be 7%.

On to `O=C(N[C@H]1CCOC1=O)OCc1ccccc1`, for which the “% Inhibition” value is reported as -4%.

In the case of `NC(=O)C(NC(=O)c1cccc(Cl)c1)C(N)=O`, the “% Inhibition” value turned out to be 85%.

On to `Cc1ccc(N2C[C@@H](c3nnc(NC(=O)Cc4ccc(Cl)cc4)o3)CC2=O)cc1`, for which the “% Inhibition” value was -18%.

`C[C@H]1CS(=O)(=O)N(c2ccc(C(=O)Nc3ccccc3Oc3ccccc3)c(Cl)c2)C1=O`: the “% Inhibition” value is -3%.

On to `Clc1ccc(-c2noc(CN(Cc3cccs3)Cc3cccs3)n2)cc1`, for which the “% Inhibition” value was 6%.

Turning to `Cc1nn(-c2nc3ccccc3[nH]2)c(O)c1CCC(C)C`, the “% Inhibition” value is 68%.

As for `Cc1cccc(-n2c(=O)[nH]c3nc(NCCN(C)C)ncc3c2=O)c1C`, the “% Inhibition” value is reported as 8%.

For `NC(=O)COCC(=O)Nc1ccccc1`, the “% Inhibition” value is reported as -9%.

`CC1(C)Oc2ccc(NC(=O)COc3ccccc3)cc2NC1=O`: the “% Inhibition” value is recorded as 12%.

In the case of `O=C1C2ON(c3ccccc3)C(c3ccncc3)C2C(=O)N1c1ccc2ccccc2c1` (configuration not stated), the “% Inhibition” value was 8%.

Take `O=C1CCN(C(=O)COc2ccc(-c3ccccc3)cc2Cl)CCN1`: the “% Inhibition” value was -12%.

As to `Cn1cc(Cl)c(C(=O)Nc2cccc(S(=O)(=O)N3CCOCC3)c2)n1`, the “% Inhibition” value is on record as 13%.

With `CC(C)N1CCC(NC(=O)NCC2CCCCCCC2)CC1`, the “% Inhibition” value amounted to 6%.

Regarding `COc1ccc(CC2C(O)C(Cc3ccc(OC)cc3)C3CCC2N3C)cc1` (configuration not stated), the “% Inhibition” value is 6%.

As to `CC1(C)CCCc2sc(NC(=O)N[C@H]3CCOC4(CCC4)C3)nc21`, the “% Inhibition” value was 1%.

Turning to `CC(C)(C)OC(=O)Cn1cc(CO)nn1`, the “% Inhibition” value is 10%.

`Cc1cc(-c2cncc(CN3CCCCC3)c2)ccc1F`: the “% Inhibition” value is reported as 8%.

For `COc1ccc(C(=O)C[n+]2cc(-c3ccc(OC)cc3)n3c2CCCC3)cc1`, the “% Inhibition” value turned out to be 65%.

With `c1ccc(Oc2ccc(CNCc3nnc4n3CCCCC4)o2)cc1`, the “% Inhibition” value is reported as 9%.

As for `Cc1ccnc(CNC(=O)N[C@H]2CCc3ccc(F)cc32)c1`, the “% Inhibition” value was -12%.

In the case of `Cc1ccc(C)c(S(=O)(=O)NCCNc2ccc(Nc3ccncc3)nn2)c1`, the “% Inhibition” value came out at 29%.

For the compound `COc1cc2c(cc1-c1cccnc1)CCC(=O)N2C`, the “% Inhibition” value is -22%.

On to `Cc1nn(Cc2ccccc2)c2nc(C3CC3)cc(C(=O)N3CCOCC3)c12`, for which the “% Inhibition” value was 1%.

On to `CCc1nn(C)cc1CN(Cc1cccc(O)c1)C1CCC(O)CC1` (configuration not stated), for which the “% Inhibition” value was -8%.

In the case of `O=C(Nc1ccccc1-n1ccnc1)c1cnccn1`, the “% Inhibition” value is reported as -7%.

As for `Cc1cccc(C)c1Oc1ccccc1NC(=O)CCc1nnc[nH]1`, the “% Inhibition” value is on record as 4%.

Turning to `CCN(CC)C(=O)c1cnc2snc(C)c2c1N1CCC(C(=O)Nc2c(C)cc(C)cc2C)CC1`, the “% Inhibition” value came to 34%.

For the compound `CC(C(=O)Nc1nccs1)N1CCCC(c2ccn[nH]2)C1` (configuration not stated), the “% Inhibition” value came to 45%.

Turning to `CCc1c([C@H](C)S(=O)(=O)c2ccccc2)[nH]c(=O)n1Cc1cccs1`, the “% Inhibition” value is -7%.

Turning to `O=C(Nc1ncc(Cc2ccc(Cl)c(C(F)(F)F)c2)s1)c1ccc2nnsc2c1`, the “% Inhibition” value is listed as 10%.

Turning to `CCn1cc(Cl)c(C(=O)N(C2CCCCC2)C2CCCCC2)n1`, the “% Inhibition” value is 10%.

On to `CCn1ncc(C(=O)n2nc(C)cc2C)c1C`, for which the “% Inhibition” value was 10%.

Turning to `Cc1ccc(-c2ccnn2C)cc1NC(=O)[C@H]1CCCOC1`, the “% Inhibition” value was 13%.

Take `c1cc2c(cc1[C@H]1NCCCCCCO1)OCO2`: the “% Inhibition” value turned out to be -5%.

As to `Cc1n(CC(=O)c2ccccc2)c2ccccc2[n+]1CC(=O)c1ccccc1`, the “% Inhibition” value was found to be 66%.

For `c1ccc2c[n+](Cc3ccc4ccccc4n3)ccc2c1`, the “% Inhibition” value was 47%.

As to `CN1CCC(N2CCN(Cc3ccc4cc(O)ccc4c3)CC2)CC1`, the “% Inhibition” value was determined as 92%.

Take `CC(=O)Nc1ccc(NC(=O)CCC(C)C)cc1`: the “% Inhibition” value was -6%.

Regarding `CC(C)C(=O)N1N=C(C(C)C)C[C@]1(O)C(F)(F)F`, the “% Inhibition” value was 13%.

As for `Cc1nc2sc(C(=O)Nc3ccc4ccccc4c3)c(N)c2c(C)c1C`, the “% Inhibition” value was 9%.

Turning to `COc1cccc(Oc2nc(N3CCN(C)CC3)nc3c2CN(C(=O)Nc2ccccc2)CC3)c1`, the “% Inhibition” value was found to be 10%.

For `N#CCc1ncc(CCN2C(=O)c3ccccc3C2=O)s1`, the “% Inhibition” value was found to be 7%.

In the case of `COc1ccc(-c2c[n+](-c3ccc(Cl)cc3)c3n2CCCCC3)cc1`, the “% Inhibition” value was 57%.

In the case of `Cc1cc2n(n1)C(C(F)(F)F)CCN2C(=O)C(C)N1C(=O)C2CCCCC2C1=O` (configuration not stated), the “% Inhibition” value was found to be 4%.

As to `Cc1nc2nnnn2c(C)c1C/C=C/c1ccccc1`, the “% Inhibition” value is reported as 8%.

Consider `O=C1C2C3C=CC(C3=C3CCCCC3)C2C(=O)N1c1cccc(Cl)c1` (configuration not stated), for which the “% Inhibition” value stood at 15%.

For the compound `COc1ccc2cc3n(c2c1)C[C@](C(=O)NC1CCCCCC1)(c1ccccc1)N(Cc1ccccc1F)C3=O`, the “% Inhibition” value is listed as -26%.

As for `Cc1n[nH]cc1Nc1ccnc(C(C)(C)C)n1`, the “% Inhibition” value is 7%.

For the compound `Cc1ccc(S(=O)(=O)N2CC(C)N(C(=O)N3CCOCC3)C2C)cc1` (configuration not stated), the “% Inhibition” value is 14%.

As to `O=C(CN1CCN(Cc2ccc(F)cc2)C1=O)NC1CCCCCCC1`, the “% Inhibition” value is 0%.

Turning to `CC(=O)c1cccc(NC(=O)Cn2c(=O)n(CCc3ccccc3)c(=O)c3ccccc32)c1`, the “% Inhibition” value came out at 10%.

On to `COc1cc(F)c(NCc2csc(C3CC3)n2)cc1OC`, for which the “% Inhibition” value worked out at -21%.

In the case of `COC1CCC(CC(=O)N[C@H]2CC(=O)N(c3ccccc3)C2)CC1` (some centres not stated), the “% Inhibition” value is recorded as 10%.

With `CC(C)[C@@H]1CCc2ccccc2N1Cc1nc(N)nc(N(C)C)n1`, the “% Inhibition” value came out at 6%.

Take `COC(=O)c1cccc(C#Cc2cccc(NC(=O)c3cnc(C)cn3)c2)c1`: the “% Inhibition” value is on record as -9%.

As to `CCCn1ccnc1-c1cn(Cc2cc3ccccc3[nH]2)nn1`, the “% Inhibition” value is 54%.

Turning to `Cc1cc2c(cc1C)N(CC(=O)Nc1ccc(C(F)(F)F)cc1)C(=O)CC(c1cccs1)=N2`, the “% Inhibition” value came to -23%.

`O=c1cc(N2CCN(C3CCCC3)CC2)cnn1Cc1ccccc1`: the “% Inhibition” value was -19%.

On to `N#CC1(O)C(C2COC3(CCCCC3)O2)OC2OC3(CCCCC3)OC21` (configuration not stated), for which the “% Inhibition” value is 10%.

As for `COc1ccc(N2CCN(C(=O)c3ccc(F)cc3)[C@@H](C)C2=O)cc1`, the “% Inhibition” value is on record as 11%.

With `COc1cc(C(C)(C)C)c(OCC(=O)N(c2ccccc2)c2ccccc2)cc1C(C)(C)C`, the “% Inhibition” value came to 7%.

Take `COc1ccc(CCNC(=O)CCCC(=O)NCc2ccccc2)cc1OC`: the “% Inhibition” value is on record as -14%.

In the case of `COc1cc(NC(=O)c2ccccc2Cl)cc(S(=O)(=O)c2ccc(Cl)cc2)c1`, the “% Inhibition” value is on record as -15%.

For the compound `CC(=O)Nc1cccc(C#CCN2CCN(c3ccc(F)cc3)CC2)c1`, the “% Inhibition” value worked out at 13%.

With `COc1cc(CC2CN(C(=O)c3cscn3)C2)cc(OC)c1`, the “% Inhibition” value is on record as 3%.

Regarding `O=C(Nc1ccccc1)c1ccc2c(c1)C(=O)N(CCc1ccccc1)C2=O`, the “% Inhibition” value was -15%.

`Cc1c(Cl)cccc1C(=O)N1CCC[C@H](Cn2cncn2)C1`: the “% Inhibition” value is on record as 1%.

Regarding `CCC(CC)C(=O)Nc1cccc(O)c1`, the “% Inhibition” value was found to be 7%.

As for `COc1ccccc1N(Cc1ccccc1)C1=NC(=[N+](Cc2ccccc2)c2ccccc2OC)c2ccccc21`, the “% Inhibition” value was 67%.

On to `Cc1cnc(CC[C@H]2CCCN2C(=O)CCn2ccnc2)n1C`, for which the “% Inhibition” value came out at 7%.

In the case of `Cc1ccc(NC(=O)Nc2cccc(-c3ccc(N4CCN(C)CC4)nn3)c2)cc1C`, the “% Inhibition” value stood at 13%.

Take `COc1ccc(Nc2nc(C(=O)Nc3ncc(C)s3)cs2)cc1OC`: the “% Inhibition” value stood at 13%.

Take `CC(C1Cc2ccccc2O1)N(C)C(=O)c1n[nH]c2c1CCC2` (configuration not stated): the “% Inhibition” value was -6%.

For `O=C(NC1CCN(Cc2ccccc2)CC1)c1cn[nH]c1-c1ccccc1`, the “% Inhibition” value was 6%.

With `CCc1ccc(C2=C[C@@H](c3cccc(OC)c3)n3ncc(C(=O)Nc4ccc(C)cc4)c3N2)cc1`, the “% Inhibition” value stood at 70%.

As to `Cc1ncsc1COC(=O)c1ccnc(N(C)C)c1`, the “% Inhibition” value stood at 10%.

For the compound `Cc1ccc(-c2ccnc3c(C(=O)NC4CC4)cnn23)cc1C`, the “% Inhibition” value was 4%.

On to `Cc1cc(C)cc(-c2cc3nc(C)cc(N4CCC(C(=O)NCc5cccc(F)c5)CC4)n3n2)c1`, for which the “% Inhibition” value worked out at 67%.

As to `CCCN1CCN(S(=O)(=O)c2cccc3nonc23)CC1`, the “% Inhibition” value was 11%.

On to `COc1ccc(OCc2nc3cc4c(cc3cc2C(=O)O)OCO4)cc1`, for which the “% Inhibition” value was 5%.

Regarding `Cc1cc(-c2ccccc2)c(C#N)c(=O)n1C(=O)c1ccc(C#N)cc1`, the “% Inhibition” value amounted to 11%.

As to `COc1ccc(Nc2nc(C(C(F)(F)F)(C(F)(F)F)C(F)(F)F)nc(C(C(F)(F)F)(C(F)(F)F)C(F)(F)F)n2)cc1`, the “% Inhibition” value is listed as 11%.

As for `Cc1onc(C(=O)NCc2cnn(C)c2C)c1COc1cccc(C(F)(F)F)c1`, the “% Inhibition” value turned out to be -4%.

On to `CN(C)c1ccc2c(c1)CN(C(=O)c1ccccc1S(C)(=O)=O)CC2`, for which the “% Inhibition” value is -5%.

With `COc1cccc(S(=O)(=O)N2CCC(OCCOCc3ccccc3)CC2)c1`, the “% Inhibition” value is given as 10%.

With `O=C(NC(Cn1ccccc1=O)c1ccccc1)C1CCOC1` (configuration not stated), the “% Inhibition” value is given as 7%.

Turning to `C[C@H]1CCCN(S(=O)(=O)NCC(=O)Nc2ccccn2)C1`, the “% Inhibition” value is given as -14%.

Turning to `CC(=O)c1cccc(NC(=O)[C@@]23CCC(=O)N2c2ccccc2C(=O)N3C)c1`, the “% Inhibition” value was found to be 88%.

For the compound `Cc1ncccc1C(=O)NCCc1csc(-c2ccccc2)n1`, the “% Inhibition” value came out at -19%.

Consider `CC[C@@H](CO)NC(=O)Nc1ccc(F)cc1`, for which the “% Inhibition” value is 8%.

For `Cc1ccc(C)c(NC(=O)N2CC(n3cnnc3-c3ccccc3)C2)c1`, the “% Inhibition” value is listed as 0%.

On to `N=C1CCCN1c1c(Cl)cccc1Cl`, for which the “% Inhibition” value turned out to be 5%.

Turning to `CCc1[nH]nc(NC(=O)c2c(C)ccnc2O)c1C`, the “% Inhibition” value turned out to be -11%.

For `CCCNC(=O)C[C@H](C)CC(=O)NCCc1ccc(OC)c(OC)c1`, the “% Inhibition” value was 14%.

On to `COC1(CNC(=O)C[C@H](O)c2ccccc2)CCC1`, for which the “% Inhibition” value is -2%.

For `CCOc1cc(C(c2c(C)n(C)n(-c3ccccc3)c2=O)c2c(C)n(C)n(-c3ccccc3)c2=O)ccc1OCc1ccccc1`, the “% Inhibition” value is 38%.

On to `O=C(CCc1ccccc1)Nc1ccc(-n2nn[nH]c2=O)cc1`, for which the “% Inhibition” value worked out at 15%.

Regarding `COc1cccc(NC(=O)c2ccc3c(c2)N(C)[C@@H]2CCCCCN2C3=O)c1`, the “% Inhibition” value was 9%.

The term % Inhibition denotes the drop in the measured response relative to a control, in per cent.
